According to the supplement of paper PMC3334620:
In all, about 33,000 sequences were measured (“E-score (-0.5 to 0.5)”: median about -0.016, highest 2% from about 0.31 on). Shown is part of a subset that was picked to be rich in the highest values.

target: Cst6 (UniProt P40535); assay: PBM E-score (8-mer binding enrichment) (E-score (-0.5 to 0.5)); higher = stronger / more preferred TF binding; details: protein concentration: 200 nM; construct: GST-DNA-binding domain
Experimental: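 Universal 'all 10-mer' protein binding microarrays (Agilent AMADID 015681) probed with GST-tagged S. cerevisiae TFs (full-length or DBD) made by in vitro transcription/translation (PURExpress), about 100-200 nM. Bound TF was detected with fluorescent anti-GST. Each ungapped 8-mer (which stands for itself and its reverse complement) is scored by the PBM enrichment score (E-score), a modified Wilcoxon-Mann-Whitney statistic from -0.5 to +0.5, computed with the Universal PBM Analysis Suite. Scale: above 0.35 generally sequence-specific binding.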

UniProt P40535, sequence (P40535 whole entry, the tested form may be a part): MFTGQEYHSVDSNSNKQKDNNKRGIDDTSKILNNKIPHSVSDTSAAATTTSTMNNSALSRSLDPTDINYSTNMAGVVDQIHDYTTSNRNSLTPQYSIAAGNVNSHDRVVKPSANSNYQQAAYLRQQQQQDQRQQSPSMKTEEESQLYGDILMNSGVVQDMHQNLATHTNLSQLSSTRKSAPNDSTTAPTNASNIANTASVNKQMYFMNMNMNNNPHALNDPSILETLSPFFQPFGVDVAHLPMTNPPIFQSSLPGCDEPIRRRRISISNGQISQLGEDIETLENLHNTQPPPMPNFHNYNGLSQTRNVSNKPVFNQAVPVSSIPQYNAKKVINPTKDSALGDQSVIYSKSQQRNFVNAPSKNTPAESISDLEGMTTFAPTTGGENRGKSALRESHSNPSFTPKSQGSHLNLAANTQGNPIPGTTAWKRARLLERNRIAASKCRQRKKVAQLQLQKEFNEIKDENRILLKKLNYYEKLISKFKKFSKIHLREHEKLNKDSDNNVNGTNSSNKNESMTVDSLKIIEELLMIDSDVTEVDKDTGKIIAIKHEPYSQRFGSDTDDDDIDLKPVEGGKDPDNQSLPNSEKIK

Sequence | PBM E-score
GATACCGC | -0.0789
CTGTCACC | 0.0496
GGTCACTA | 0.0296
AACCTACG | -0.043
GCTCCGAA | -0.0443
ATGTCTGG | -0.0099
AGTATGAA | 0.0821
GTAGCCGA | -0.191
CATGACAG | 0.118
CGCATACC | 0.117
CCGCAGCA | 0.0617
ACAATGAG | -0.0976
ACGTATGA | 0.432
GCGGTGAC | 0.345
CCCGCGGC | 0.109
CAATATAA | 0.312
CTATCGGA | -0.0998
CCGCGCGC | 0.151
AGACCTCA | 0.022
ATTATGTC | 0.359
AGGTAATG | 0.101
AGTACTGC | -0.173
CAAGAACA | 0.053
ATAACGAA | 0.217
ACGCGATG | 0.122

Sequence | PBM E-score
AGCACCTA | -0.227
GCAGTCGC | -0.0904
AATTTTGC | 0.144
GGTACGTA | 0.136
CTCATGAC | 0.335
AGGAGAAG | -0.154
CTATCATC | 0.0729
CCGCCGCA | 0.0944
CGTCACTA | 0.459
ACTATATA | 0.316
AGCTTCGC | -0.134
GCCAAAAC | 0.00644
AATCATGC | 0.0631
CATTTGTC | 0.0906
CGGCGCCC | 0.143
CAGATACG | 0.0888
CTACGGCA | 0.283
AGCGCCGA | 0.00204
CGAGACTA | 0.0119
ACGTAATG | 0.476
CTGACGAC | 0.216
AGAACCGA | -0.127
CGTCATAC | 0.481
AACGTCAA | 0.401
ACGTCACC | 0.496

Sequence | PBM E-score
CCAAGGAG | -0.0523
CGGGGCTC | -0.307
GAGGTGAA | -0.0049
CCCGTATA | -0.0644
TCATTGCA | 0.321
AACGTAAC | 0.329
TCACAGAA | 0.133
AGTCCCCC | -0.43
ATATGACC | 0.108
ACCTGCGA | -0.26
GGACGTGA | -0.0809
CGACTAAC | -0.0525
TAACATCA | 0.399
ACTATCCG | 0.0433
ACACTACT | 0.0264
ATGTCACG | 0.396
ATGATGCA | 0.362
ATGCGTCG | 0.0508
GTCATCAA | 0.385
ACACGTCT | 0.0155
AATAAGAA | 0.312
CAGTCGCG | -0.25
CCCAAGAC | -0.0855
GATTTCAA | -0.0222
CTCATGCA | 0.00428

Sequence | PBM E-score
ACGTTAGG | 0.112
ACCGTCAA | 0.159
AGTAGGTA | -0.0379
GCTATATA | 0.167
CCATCATA | 0.122
CTGACATC | 0.307
CAGGTGAC | 0.258
GGACGCAA | 0.0196
ATTGCTCC | -0.0682
ATTAAATG | 0.315
AGACATGG | -0.0372
GTGACACA | 0.322
ATTATGAA | 0.292
ATTATAAG | 0.182
CATTGAGG | -0.0774
CGCGTCAA | 0.211
CGATGACC | 0.0541
ACAAAGAA | 0.247
ATGTCGCA | -0.0497
ATAAAAGG | 0.0584
TCGTCAAA | 0.195
AACGCCGA | 0.23
ATACGTAC | 0.198
GGAGTTTA | 0.00491
ACCGGGTG | -0.19

Sequence | PBM E-score
ATCATCCA | 0.0994
CCCGTCAC | 0.2
ACATAACA | 0.227
AAGTAACT | 0.204
CAGACGTA | 0.0968
CTCCAGAC | -0.158
ACCGCAAC | 0.0509
AGGCGAAT | 0.0491
ATTGTTAG | 0.129
CCGTAACG | -0.0115
AGGACGTG | -0.088
AAATAAAT | 0.371
GAACGTTA | -0.124
ATCTGGAA | 0.184
GCACTAAC | -0.119
AAGGGACA | -0.141
CGGATGAA | 0.127
GTGACGCA | 0.471
GGACGAAC | -0.0196
GACCTAAC | 0.0894
GATTACGC | 0.329
GGCATCAC | 0.227
CGCGCGAG | 0.0316
ATCACGTG | 0.135
GTTGCGTA | 0.264

Sequence | PBM E-score
ATCCATGG | -0.138
CTGGCGTC | -0.0408
CACTAATA | 0.211
ATCTGCTG | 0.0566
CCCATGAC | 0.336
CTGTCATA | 0.186
CAGACAGG | -0.15
TACCAGAA | 0.0986
AAGTCATA | 0.283
CTTCCATC | -0.0839
TCGGCGCA | 0.071
GGGGTGAC | 0.284
AGTTGCTG | -0.0492
ACGTATTG | 0.238
AAGTCATC | 0.114
TTACGTAA | 0.493
ACCTATTA | 0.0751
CACATCAG | -0.0727
CGACATCA | 0.411
CGACTACC | -0.363
TATTTCAA | 0.318
TGCTACAA | 0.0326
ATGTGACA | 0.151
ACGTATAA | 0.309
ATGTAATA | 0.415

Sequence | PBM E-score
AATTACGT | 0.462
TAATTACA | 0.277
ATAAGAGA | 0.217
CCTCAACG | -0.102
CACGGCGC | 0.357
CACGTCAA | 0.366
CATTATCA | 0.137
ACGTATGG | 0.158
ACTCCAGT | -0.162
CGGTCTTC | -0.0638
ATACGGCA | 0.394
TACCTAAA | 0.14
GAGTTTCC | -0.137
CGCCTCAC | 0.135
ACAGATCC | 0.0419
AATAATTA | 0.325
AACGTCAT | 0.489
GCTAATTA | 0.166
GATCATCC | -0.0712
AATGTCAT | 0.356
CCGATGTA | -0.0196
AGCCGCGC | 0.18
AGGGCACC | -0.282
AACCACCA | 0.00505
ACTTTTCA | 0.133

Sequence | PBM E-score
GGAAGGCC | -0.136
ATCCCAGG | -0.234
CAAGGCAG | -0.119
CGTAATTC | 0.309
GAGATTAC | 0.312
ATTCGATC | 0.153
AGCTCCGA | -0.145
CGTCTATA | -0.0233
CCCTTCCG | -0.274
ATGATGTG | 0.333
AGGTAACT | 0.106
CTTATTAC | 0.231
GAAATGAC | 0.32
ATATTACG | 0.415
ACGTAATC | 0.484
CATTCGTC | 0.148
AGACGTCT | -0.207
CTAAAAAA | 0.273
ACACGTAA | 0.366
ACGGGGCC | 0.00152
CGCGTCAG | 0.0126
ATAGAAGG | -0.208
CCGGTGAG | -0.116
ACTATGAC | 0.264
ACAAGAAA | 0.237

Sequence | PBM E-score
AAATAAAA | 0.186
CAGCGTGA | 0.0151
CTTATGCC | 0.0646
AGTAACTG | 0.00693
AATATTAT | 0.242
GTGCTTAA | 0.0338
ACGTATGC | 0.32
GTCACCAA | 0.315
GCACGTCA | 0.459
CATTTTAC | 0.273
CCTTACCC | -0.0626
ATAAATAA | 0.335
AGCTGCGA | -0.198
ACATCACT | 0.401
GGGGAAAA | -0.101
AAAAATAT | 0.309
ACGGTAAA | 0.129
TACATCAA | 0.283
AACATCCT | -0.0218
CCATGGCG | 0.102
CATTAGCG | -0.0563
AGTAATGA | 0.247
AAGGACGT | 0.0462
AGCTGTGA | 0.135
ATTCTGGA | 0.122

Sequence | PBM E-score
ACATATTG | 0.137
CCGTAAGA | -0.0536
GGAAAACC | -0.0924
GCCGCCGC | 0.205
CCGACGTA | 0.0226
ACACGTAC | -0.0236
TCGCGCAA | 0.15
GAGCCTGC | -0.173
ATGCCGCA | 0.353
GTGTAAGA | 0.0158
GGGAAAGA | -0.0768
ATAAATTG | 0.258
CTACTTAC | 0.127
AATATAAA | 0.331
AGATATCA | 0.198
CCTAATTA | -0.00674
TCCCCACA | -0.103
CGTCAACG | 0.344
CACGTGCG | -0.038
ACCCCTTG | -0.33
CTGACACA | 0.0411
CTAAATTA | 0.262
ATGCATCG | -0.00649
AATATAAG | 0.352
AAGCTTTG | -0.087

Sequence | PBM E-score
AAGCCATG | -0.124
AAGTGAGA | 0.00703
ATGTAAGA | 0.339
ACGGCTTC | 0.0724
GTGTCACA | 0.229
ACGTCAAG | 0.373
CTTATGAA | 0.052
GGCGTAAC | -0.0656
ACGTTATG | 0.333
ACTCGTCC | -0.094
GTTGGGAA | -0.0904
TATATAAA | 0.298
TCCTCCGA | -0.395
TATATACA | 0.161
ATGCGGCG | 0.343
AAAGATCT | -0.0274
CGGTCCTC | -0.133
ACGGCTCC | 0.256
CCTCCTAG | -0.121
ATGCATTA | 0.255
CATATATC | 0.121
CAAAAATG | 0.133
ATGTCAAA | 0.237
CCATGACA | 0.271
GTGCCGTA | 0.389

Sequence | PBM E-score
AATACGTC | 0.323
CAGACGTC | 0.113
TACGAAAA | 0.233
ATTATGAC | 0.394
TGAGGTAA | 0.414
CTGATGAA | 0.0772
AATGACGC | 0.453
AATATATG | 0.171
GATCGGAC | -0.0973
CCTACGTC | 0.305
AGCGCGTA | 0.177
AAACGGCG | 0.369
CCATGACC | 0.0749
GTAGATGA | 0.181
ATCGCCTA | -0.115
AACCTTAG | -0.158
GCATCATA | 0.339
CATGACGC | 0.455
GTGCAGAA | 0.0789
AATGAGCG | 0.139
ACGACGTG | 0.061
CTACTCAC | 0.212
CGTAATAA | 0.325
CACGCCGC | 0.0528
AATACGTG | 0.176

Sequence | PBM E-score
TGCACCAA | -0.0568
AATTACCG | 0.196
GCACGTAA | 0.232
AGGGGCCC | -0.101
CGTGACAA | 0.108
ATAATAAT | 0.238
GTCATGCA | 0.36
CCAGTTCG | -0.0928
CAGTCATA | 0.123
CTATGACC | 0.193
GAGTTTGC | -0.0936
CCGTACCG | -0.0599
ACATCAAG | 0.207
GATGATGC | 0.328
AAGCCGAC | -0.231
TTCATCAA | 0.151
AGCCTTAT | -0.0913
TATAGGCA | -0.112
CTCGGTTA | 0.0295
CCAGCTCC | -0.29
CAAAAGCA | -0.0642
CCGATTTC | -0.121
GTTGTTCA | 0.0498
ACACGTAT | 0.238
TAACCCTA | -0.197

Sequence | PBM E-score
AGAAATCG | -0.0866
ACGTATTA | 0.33
CCGGACGC | 8e-05
CGTCAACA | 0.407
AGTGCGTC | 0.104
ATGCCTCC | -0.0323
ACGGCGCC | 0.364
CCTAGCTA | -0.162
AATGTCGT | 0.195
CTAATAAA | 0.169
ATATATAC | 0.281
AAATTACT | 0.222
TCGTATCA | 0.127
AGTGACAC | 0.274
CCAATAAC | 0.135
CTCACGTC | 0.14
CAAGGATC | -0.012
TGAAATCA | 0.322
ACGTCGAG | -0.115
GGACATCA | 0.188
ATAATAAC | 0.205
